In test [1] the target is Luciferin 4-monooxygenase (Photinus pyralis) (UniProt P08659). In words: Biochemical firefly luciferase enzyme assay for NPC (AID 624030). Also: nearly all actives have a fitted effect of over 70% in size. Also: potency is read from the fitted curve at half-maximal effect. The essentials: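 Direct inhibition of firefly luciferase enzyme (10 nM final, 50 mM Tris Acetate) assessed by luminescence within 5 minutes. Percent activity scaled between DMSO and PTC124 positive control, with concentration-effect curves classified by fit quality and response.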

Test [2] has as its target Voltage-gated inwardly rectifying potassium channel KCNH2 (Homo sapiens) (UniProt Q12809). In words: qHTS Assay for Small Molecule Inhibitors of the Human hERG Channel Activity (AID 588834).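 Also: top concentration of the series differs between compounds; lower thallium flux fluorescence means stronger hERG block; nearly all actives have a fitted effect of over 50% in size.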 A digest of the protocol:
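U2OS cells BacMam-transduced with hERG, 2000 cells/well, compound ~10 min at 37 °C before stimulation buffer. FluxOR thallium flux fluorescence read kinetically on FDSS; decrease indicates block; AC50 from Hill fits.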

The nature of test [3]: S16 Schwann cell viability assay (CellTiter-Glo assay) (AID 624031). Also: nearly all actives have a fitted effect of over 70% in size. Also: potency is read from the fitted curve at half-maximal effect. The essentials:
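CellTiter-Glo ATP luminescence counter-screen in untransfected S16 rat Schwann cells, 24h compound exposure at 37 degree Celsius after overnight seeding (500-750 cells/well); response scaled between cell-free wells and DMSO (0% activity), curves classed by r2 and magnitude.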
(In general: In ATP-based viability assays light output follows the ATP content of the culture.)

Test [4] is described as follows: S16 Schwann cell PMP22 intronic element firefly luciferase assay (AID 624032). Also: nearly all actives have a fitted effect of over 30% in size. Also: potency is read from the fitted curve at half-maximal effect. A digest of the protocol:
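Luciferase reporter of PMP22 intronic-element expression in stably transfected S16 rat Schwann cells, read by ONE-Glo luminescence after 24 h compound exposure at 37 C. Activity scaled between DMSO (0%) and positive-control PTC124; concentration-effect curves quality-classified.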

A short description of test [5]: S16 Schwann cell PMP22 intronic element beta-lactamase assay (AID 624044; calls by dose curve; also: nearly all actives have a fitted effect of over 15% in size). The essentials:
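Rat S16 Schwann cells with beta-Lac driven by a PMP22 intronic element, compound-treated 24 h at 37 °C. LiveBLAzer FRET B/G read: 460 nm normalized to potassium clavulanate vs DMSO; 535 nm FRET as viability; concentration-effect curves classified.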

Test [6] in a line: qHTS assay for small molecule activators of the p53 signaling pathway (AID 651743; active = well fitted activation curve with a large enough effect in the signal ratio, not every such curve was filed as active; the % refers to the signal ratio; also: series mostly up to about 92 µM). The conditions noted are these: HCT-116 p53RE-bla, beta-lactamase FRET ratio, 16 h; active compounds read high. A digest of the protocol: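 Read-out is fluorescence intensity from the LiveBLAzer B/G FRET substrate, added for 2 hours at room temperature after HCT-116 p53RE-bla cells had been incubated with compounds for 16 hours at 37 C.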

Test [7] can be described thus: qHTS assay for small molecule activators of the nuclear factor-kappa B (NF-kB) signaling pathway (AID 651749; active = well fitted activation curve with a large enough effect in the signal ratio; the % refers to the signal ratio; also: series mostly up to about 77 µM). Conditions: NF-kB-bla ME-180 cells, beta-lactamase FRET ratio, 16 h; active compounds read high. A digest of the protocol:
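Readout: beta-lactamase reporter driven by an NF-kB response element, detected fluorescently as loss of FRET. Cells were the ME-180 line, treated 16 hr at 37C with pin-transferred compound.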
A general note: Quantitative high-throughput screening tests each substance at several concentrations.

Test [8] deals with Tumor necrosis factor (Homo sapiens) (UniProt P01375). Nature of the test: qHTS assay to identify small molecules that stimulate Tumor Necrosis Factor-alpha (TNF-alpha) secretion (AID 651757; active = well fitted curve in the direction sought with a large enough effect in the signal ratio; the % refers to the signal ratio). A digest of the protocol: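 Read-out is HTRF, a TR-FRET sandwich of cryptate- and XL665-labeled anti-TNF-alpha antibodies detecting cytokine secreted by THP-1 cells. Cells had been incubated with test compounds at 37 C for 17 hrs beforehand.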

Test [9] can be described thus: qHTS assay to identify small molecules that stimulate interleukin-8 (IL-8) secretion (AID 651758; active = well fitted activation curve with a large enough effect in the signal ratio; the % refers to the signal ratio). A digest of the protocol: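 Secreted IL-8 measured by TR-FRET sandwich (cryptate and XL665 antibodies) from THP-1 cells exposed to compound overnight (16 hrs, 37 C).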
Test [10] in a line: qHTS assay for environmental chemicals that activate the Aryl hydrocarbon Receptor (AhR) signaling pathway (AID 651777). Also: nearly all actives have a fitted effect of over 15% in size. Conditions: 1A2-DRE human hepatoma cells, luciferase, 24 h; active compounds read high. A digest of the protocol: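 Luminescence (One-Glo, 30 min, room temperature) reports AhR-driven luciferase in stably transfected human hepatoma cells bearing DRE and CYP1A2 promoter. Cells (1,200/well) were treated with compound for 24 hr at 37 C in qHTS format.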

Test [11] concerns the target Peroxisome proliferator-activated receptor alpha (Homo sapiens) (UniProt Q07869). Nature of the test: qHTS assay for small molecule agonists of the peroxisome proliferator-activated receptor alpha (PPARalpha) signaling pathway (AID 651778). Also: potency is read from the fitted curve at half-maximal effect. The conditions noted are these: PathHunter PPARalpha complementation, chemiluminescence, 6 h; max response: active compounds read high. The essentials:
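Chemiluminescence from complemented enzyme reported PPARalpha activation in cells after 6 hr of compound treatment at 37 C. The detection reagent was incubated for 60 min at room temperature, and compounds were scored as agonists.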

Test [12] can be described thus: qHTS assay for small molecule agonists of the antioxidant response element (ARE) signaling pathway (AID 651741; active = well fitted activation curve with a large enough effect in the signal ratio; the % refers to the signal ratio; also: potency is read from the fitted curve at half-maximal effect). A digest of the protocol: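 Quantitative HTS in HepG2 cells stably expressing an ARE-beta-lactamase reporter; 16 h compound exposure at 37 C, followed by 2 h room-temperature incubation with LiveBLAzer B/G FRET substrate and fluorescence measurement.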

Test [13] concerns the target Tumor susceptibility gene 101 protein (Homo sapiens) (UniProt Q99816). In words: qHTS Assay for Iinhibitors of HIV-1 Budding by Blocking the Interaction of PTAP/TSG101: Hit Validation (AID 651600). Also: nearly all actives have a fitted effect of over 70% in size. A digest of the protocol: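 Fluorescence polarization binding assay: Tsg101 binding domain (10 uM) mixed with compounds and FITC-labeled PTAP peptide (50 nM) in HEPES pH 7.5, 0.15 M NaCl, 0.01% Tween 20, EDTA, TCEP; 20 min at r.t.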

For test [14], the target named is Glutaminase kidney isoform, mitochondrial (Homo sapiens) (UniProt O94925). Nature of the test: qHTS for Inhibitors of Glutaminase (GLS): LOPAC Validation (AID 624146).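 Also: glutamate product detected by oxidase and peroxidase coupled Amplex red fluorescence gain; series mostly up to about 46 µM; nearly all actives have a fitted effect of over 60% in size.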 The essentials: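 Assay buffer: 45 mM KH2PO4 pH 8.2, 0.02% Tween-20. hKGA acts on L-glutamine (1 mM solution added); product glutamate is reported by an oxidase/peroxidase Amplex Red coupling, with fluorescence taken at baseline and 30 min.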

The target of test [15] is Glucagon-like peptide 1 receptor (Homo sapiens) (UniProt P43220). In words: qHTS of GLP-1 Receptor Agonists: LOPAC Validation (AID 624148).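 Also: luminescence from a luciferase reporter switched on by cAMP; higher luminescence signal means agonism.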 A digest of the protocol: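 Agonism scored as increased luciferase luminescence driven by cAMP in HEK293 clones carrying GLP-1R. Cells settled 12 hours, received compound for 4-6 hr at 37 deg C, 5% CO2, and were read after 12 min detection reagent at RT.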

Test [16] can be described thus: qHTS of Nrf2 Activators: LOPAC Validation (AID 624149). The essentials: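 Luminescence read-out of ARE-luciferase activation: AREc32_Fluc cells treated with compounds for 24 hr at 37 deg C, then lysed with Steady-Glo for 30 min at room temperature before reading.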
The nature of test [17]: HTS Assay for Allosteric Antagonists of the Human D2 Dopamine Receptor: Hit Validation in HTRF (AID 624455).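 Also: stable D1 dopamine receptor cell line scored for blocking the D1 response.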 The essentials:
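First, antagonism was screened by calcium flux in a force-coupled, inducible Hek293 Trex D2 line challenged with EC80 dopamine. Hits then went into an HTRF assay in cells stably expressing D1, testing inhibition of the D1 response.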

Values joined by “and” are separate entries in the source; they are usually repeats but may differ in a detail not shown here. Equal entries are not always repeated. A number with no mark means an inactive call. Records with an inconclusive call do not appear. Where a call stands in place of a potency, no number is given. Active and inactive are the calls of the source. Unless noted, calls follow the shape of the dose curve; as a rule, active = well fitted curve in the direction sought with a large enough effect; inconclusive = small, poorly fitted or top-dose-only effect, or another doubt; inactive = no such curve, though single readings can be large; an effect the other way counts as inactive or inconclusive.

Peroxisome proliferator-activated receptor alpha (Homo sapiens), sequence (Q07869 whole entry, looked up): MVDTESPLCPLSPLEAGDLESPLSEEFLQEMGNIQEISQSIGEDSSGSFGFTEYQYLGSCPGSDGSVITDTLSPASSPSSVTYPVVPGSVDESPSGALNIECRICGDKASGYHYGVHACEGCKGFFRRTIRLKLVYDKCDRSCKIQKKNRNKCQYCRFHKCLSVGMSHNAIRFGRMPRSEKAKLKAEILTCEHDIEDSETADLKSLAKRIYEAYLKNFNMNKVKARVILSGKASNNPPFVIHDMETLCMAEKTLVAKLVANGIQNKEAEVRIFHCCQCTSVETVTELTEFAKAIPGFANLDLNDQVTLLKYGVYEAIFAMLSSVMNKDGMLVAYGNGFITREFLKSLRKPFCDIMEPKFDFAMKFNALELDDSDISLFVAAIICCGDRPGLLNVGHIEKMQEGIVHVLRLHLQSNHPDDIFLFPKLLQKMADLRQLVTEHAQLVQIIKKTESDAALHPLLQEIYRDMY
Luciferin 4-monooxygenase (Photinus pyralis), sequence (P08659 whole entry, looked up): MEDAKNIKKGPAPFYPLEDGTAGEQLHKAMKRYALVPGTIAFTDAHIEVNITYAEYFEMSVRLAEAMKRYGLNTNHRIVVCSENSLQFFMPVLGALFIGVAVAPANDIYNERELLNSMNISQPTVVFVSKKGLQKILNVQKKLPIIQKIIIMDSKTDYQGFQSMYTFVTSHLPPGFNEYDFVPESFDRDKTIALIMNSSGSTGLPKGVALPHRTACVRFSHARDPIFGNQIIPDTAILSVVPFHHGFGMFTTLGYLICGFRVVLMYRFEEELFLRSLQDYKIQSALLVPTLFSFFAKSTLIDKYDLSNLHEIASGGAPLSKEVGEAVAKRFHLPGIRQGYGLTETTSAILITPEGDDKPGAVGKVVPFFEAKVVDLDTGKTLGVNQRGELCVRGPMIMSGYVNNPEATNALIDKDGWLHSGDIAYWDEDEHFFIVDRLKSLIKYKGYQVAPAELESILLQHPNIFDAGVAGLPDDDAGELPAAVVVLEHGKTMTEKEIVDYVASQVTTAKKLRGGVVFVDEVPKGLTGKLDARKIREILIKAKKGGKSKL
Voltage-gated inwardly rectifying potassium channel KCNH2 (Homo sapiens), sequence (Q12809 whole entry, looked up): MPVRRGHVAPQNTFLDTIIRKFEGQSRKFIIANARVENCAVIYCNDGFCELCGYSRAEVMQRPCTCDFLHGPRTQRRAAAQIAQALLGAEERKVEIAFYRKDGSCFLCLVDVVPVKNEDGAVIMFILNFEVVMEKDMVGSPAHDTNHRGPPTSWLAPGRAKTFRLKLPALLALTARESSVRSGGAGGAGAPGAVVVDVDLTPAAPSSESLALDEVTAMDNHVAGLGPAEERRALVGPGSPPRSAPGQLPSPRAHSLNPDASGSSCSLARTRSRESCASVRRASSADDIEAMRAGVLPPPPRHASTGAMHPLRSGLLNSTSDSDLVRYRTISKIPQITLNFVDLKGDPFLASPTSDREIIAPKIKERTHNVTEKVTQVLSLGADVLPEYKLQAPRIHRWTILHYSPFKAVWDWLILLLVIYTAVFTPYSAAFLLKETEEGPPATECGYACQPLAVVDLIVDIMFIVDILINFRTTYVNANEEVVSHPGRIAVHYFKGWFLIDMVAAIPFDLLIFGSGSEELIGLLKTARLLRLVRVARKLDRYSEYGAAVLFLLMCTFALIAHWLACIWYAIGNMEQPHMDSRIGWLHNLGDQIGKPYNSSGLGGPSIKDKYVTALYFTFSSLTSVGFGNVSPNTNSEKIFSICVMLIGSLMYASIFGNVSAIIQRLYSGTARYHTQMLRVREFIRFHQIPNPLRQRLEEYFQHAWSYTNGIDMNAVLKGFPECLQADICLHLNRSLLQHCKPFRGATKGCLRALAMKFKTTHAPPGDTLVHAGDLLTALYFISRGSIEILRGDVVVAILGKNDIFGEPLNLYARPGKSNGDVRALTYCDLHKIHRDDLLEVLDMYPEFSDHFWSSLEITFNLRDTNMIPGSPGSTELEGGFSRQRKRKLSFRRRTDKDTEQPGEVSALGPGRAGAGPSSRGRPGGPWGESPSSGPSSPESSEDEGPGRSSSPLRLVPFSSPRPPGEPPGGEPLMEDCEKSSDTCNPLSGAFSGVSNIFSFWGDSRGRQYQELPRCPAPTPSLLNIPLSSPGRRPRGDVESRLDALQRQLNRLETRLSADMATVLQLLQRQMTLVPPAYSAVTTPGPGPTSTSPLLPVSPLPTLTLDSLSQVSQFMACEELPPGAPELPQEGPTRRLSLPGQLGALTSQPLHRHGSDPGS
Glucagon-like peptide 1 receptor (Homo sapiens), sequence (P43220 whole entry, looked up): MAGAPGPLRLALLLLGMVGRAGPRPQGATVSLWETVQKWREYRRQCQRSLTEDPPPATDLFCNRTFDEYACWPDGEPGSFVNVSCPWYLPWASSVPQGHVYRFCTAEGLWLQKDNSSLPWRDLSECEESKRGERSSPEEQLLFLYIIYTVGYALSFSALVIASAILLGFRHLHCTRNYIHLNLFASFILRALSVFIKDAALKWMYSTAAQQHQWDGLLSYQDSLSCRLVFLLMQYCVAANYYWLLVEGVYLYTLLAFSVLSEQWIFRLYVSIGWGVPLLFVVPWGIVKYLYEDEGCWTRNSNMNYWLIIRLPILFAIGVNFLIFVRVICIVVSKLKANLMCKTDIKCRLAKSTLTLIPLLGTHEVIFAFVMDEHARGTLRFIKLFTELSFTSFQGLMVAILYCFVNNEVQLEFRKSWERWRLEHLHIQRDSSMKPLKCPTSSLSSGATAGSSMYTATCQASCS
Tumor necrosis factor (Homo sapiens), sequence (P01375 whole entry, looked up): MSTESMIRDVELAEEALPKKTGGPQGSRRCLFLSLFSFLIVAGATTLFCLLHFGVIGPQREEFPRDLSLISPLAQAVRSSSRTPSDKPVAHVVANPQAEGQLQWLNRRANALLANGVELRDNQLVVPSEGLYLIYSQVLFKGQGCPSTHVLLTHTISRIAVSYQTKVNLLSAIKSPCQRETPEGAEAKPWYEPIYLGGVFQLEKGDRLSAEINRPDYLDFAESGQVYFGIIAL
Tumor susceptibility gene 101 protein (Homo sapiens), sequence (Q99816 whole entry, looked up, the tested form may be a part): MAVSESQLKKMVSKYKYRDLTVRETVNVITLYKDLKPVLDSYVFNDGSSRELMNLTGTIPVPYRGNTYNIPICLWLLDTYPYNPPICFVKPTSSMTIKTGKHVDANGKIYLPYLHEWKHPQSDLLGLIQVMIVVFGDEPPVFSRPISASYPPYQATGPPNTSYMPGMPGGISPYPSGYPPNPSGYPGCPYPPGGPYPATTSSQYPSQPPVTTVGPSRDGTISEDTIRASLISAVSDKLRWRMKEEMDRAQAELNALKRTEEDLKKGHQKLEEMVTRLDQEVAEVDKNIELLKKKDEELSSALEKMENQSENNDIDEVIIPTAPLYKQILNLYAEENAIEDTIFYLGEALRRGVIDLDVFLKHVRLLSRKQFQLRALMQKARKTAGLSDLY
Glutaminase kidney isoform, mitochondrial (Homo sapiens), sequence (O94925 whole entry, looked up, canonical isoform): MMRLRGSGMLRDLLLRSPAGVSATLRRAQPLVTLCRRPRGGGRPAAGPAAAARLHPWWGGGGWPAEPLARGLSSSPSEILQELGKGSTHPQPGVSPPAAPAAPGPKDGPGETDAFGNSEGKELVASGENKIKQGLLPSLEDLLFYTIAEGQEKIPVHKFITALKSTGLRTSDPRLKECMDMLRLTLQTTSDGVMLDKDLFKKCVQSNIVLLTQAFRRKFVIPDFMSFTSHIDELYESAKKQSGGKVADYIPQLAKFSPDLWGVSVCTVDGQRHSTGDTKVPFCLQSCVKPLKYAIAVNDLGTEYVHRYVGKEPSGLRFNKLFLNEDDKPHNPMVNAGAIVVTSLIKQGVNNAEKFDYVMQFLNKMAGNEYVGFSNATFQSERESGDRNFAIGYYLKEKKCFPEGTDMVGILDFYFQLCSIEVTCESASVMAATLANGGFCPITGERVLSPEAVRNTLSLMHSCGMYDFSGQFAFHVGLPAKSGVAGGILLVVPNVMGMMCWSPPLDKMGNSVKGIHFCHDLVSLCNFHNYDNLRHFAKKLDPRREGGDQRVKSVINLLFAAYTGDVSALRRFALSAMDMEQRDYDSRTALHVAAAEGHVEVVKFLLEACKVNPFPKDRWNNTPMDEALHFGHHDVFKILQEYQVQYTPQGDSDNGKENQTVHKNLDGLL

Take `O=C1C(c2[nH]c3ccc(S(=O)(=O)O)cc3c2O)=Nc2ccc(S(=O)(=O)O)cc21`: the Potency entry in test [1] was “inactive”.

`CC(CN(C)C)CN1c2ccccc2S(=O)(=O)c2ccccc21` (configuration not stated): in [1], the Potency result is “inactive”.

With `O=S(O)CNc1ccc(S(=O)(=O)c2ccc(NCS(=O)O)cc2)cc1`, the Potency entry in [1] was “inactive”.

For the compound `CCCOc1ccc2nc(NC(=O)OC)sc2c1`, the result in [2] and in test [5] was inactive. For the same compound, the Potency in [1] was 1.14 µM (active). The Potency result in test [3] and in test [4] was “inactive” each time. On to `CN=C(NC)NCc1ccccc1`, for which, in test [1], the Potency entry is “inactive”. For the compound `C=Cc1ccccc1`, the call in test [2], in test [8] and in test [9] was inactive. Moreover, the Potency entry in [1] was “inactive”. For the same compound, the activation is -0.864% and -2.45% in test [6]; -0.47% and -1.21% in [7]; 0.041% and 1.82% in test [10]. Besides, the max response in test [11] was -2.11% and 2.32%. `COc1cc2c(c(OC)c1OC)-c1c(cc3c(c1OC)OCO3)C[C@@H](C)[C@](C)(O)C2`: in [1], the Potency result is “inactive”. Same read-out and setting: to `Cc1cc(-n2c(=O)[nH]c(=O)n(C)c2=O)ccc1Oc1ccc(S(=O)(=O)C(F)(F)F)cc1` belongs “inactive”; to `Cn1nnnc1SCC1=C(C(=O)O)N2C(=O)[C@@H](NC(=O)[C@H](OC=O)c3ccccc3)[C@H]2SC1`, “inactive”. Turning to `CCOC(=O)Nc1ccc2c(c1)N(C(=O)CN(C)C)c1ccccc1CC2`, the Potency entry in test [1] was “inactive”. Same read-out and setting: the entry for `CN1CC(O)c2cc(N=NC(N)=O)c(O)cc21` (configuration not stated) is “inactive”. On the same count and under the same terms, the entry for `C[C@H]1C[C@@H]2[C@H]([C@@H](O)C[C@@]3(C)[C@H]2CC[C@]3(O)C(=O)COC(=O)CCC(=O)O)[C@@]2(C)C=CC(=O)C=C12` is “inactive”.

Consider `O=S(=O)(c1ccccc1)N(CC(F)(F)F)c1ccc(C(O)(C(F)(F)F)C(F)(F)F)cc1`, for which the Potency in [12] is 27.3 µM (active). Moreover, the activation in test [6] was 23.4%; in test [10], 5.58%. For the same compound, in test [11], the max response is -0.426%. As to `CCCCCCCC/C=C\CCCCCCCC(=O)OC[C@@H](O)[C@H]1OC[C@H](O)[C@H]1O`, the Potency result in test [1] and in [12] was “inactive” throughout. The activation in test [6] is 1.59%; in test [7] it was 0.379%. Besides, the Potency in test [11] is 39.8 µM (active). Turning to `CN[C@@H]1CCc2[nH]c3ccc(C(N)=O)cc3c2C1`, in test [1], the Potency entry was “inactive”. With `COC1C(OC(=O)/C=C/C=C/C=C/C=C/C(=O)O)CCC2(CO2)C1C1(C)OC1CC=C(C)C` (configuration not stated), the Potency entry in [1] and in [3] was “inactive” each time. In the case of `CC(=O)[C@@]1(O)CC[C@H]2[C@@H]3C=C(Cl)C4=CC(=O)CC[C@]4(C)[C@H]3CC[C@@]21C`, the Potency result in test [1] was “inactive”. Same read-out and setting: to `CCCCCCCCCCCCCCCC(=O)OC/C=C(C)/C=C/C=C(C)/C=C/C1=C(C)CCCC1(C)C` belongs “inactive”; to `CCC(C)(C)OC(=O)N[C@@H](Cc1c[nH]c2ccccc12)C(=O)N[C@@H](CCSC)C(=O)N[C@@H](CC(=O)O)C(=O)N[C@@H](Cc1ccccc1)C(N)=O`, “inactive”. For the compound `CCOc1ccc(N=C(C)Nc2ccc(OCC)cc2)cc1`, in [1], the Potency entry was “inactive”. Consider `NNc1nnc(Cc2ccncc2)c2ccccc12`, for which, in [1], the Potency is 5.1 µM (active). Turning to `CCCCCCCCCCCCCCCC(=O)OC[C@@H](COP(=O)([O-])OCC[N+](C)(C)C)OC(=O)CCCCCCCCCCCCCCC`, the Potency entry in test [1] is “inactive”.

With `CCOC(=O)COc1ccc2c(C)c(CCN(CC)CC)c(=O)oc2c1`, in test [1], the Potency result is “inactive”.

As for `COc1cc2[nH]c(C)c(CCN3CCN(c4ccccc4)CC3)c2cc1OC`, the Potency result in test [1] was “inactive”.

With `CC1(S(=O)(=O)O)CC(=O)c2ccccc2C1=O` (configuration not stated), the Potency result in test [1] is “inactive”. As to `CS(=O)(=O)OCCCNCCCOS(C)(=O)=O`, the Potency entry in [1] was “inactive”. The same measure, in the same setting: to `COc1ccc(C2NC(=S)N3C(c4ccc(OC)c(OC)c4)NC(=S)N23)cc1OC` (configuration not stated) belongs “inactive”. On the same count and under the same terms, to `NCCCNCCCCNC(=O)C(O)NC(=O)CCCCCCN=C(N)N` (configuration not stated) belongs “inactive”. As to `CC[C@H](C)/C=C(C)/C=C/C1=CC2=CC(=O)[C@]3(C)OC(=O)[C@@H](C(C)=O)[C@@H]3C2=CO1`, the compound was classed as inactive in test [13]. Consider `CN1CCN(C2=Nc3ccccc3Cc3ccccc32)CC1`, for which the Potency result in [1] was “inactive”. As for `C=CCNC1=C2C[C@@H](C)C[C@H](OC)[C@H](O)[C@@H](C)/C=C(\C)[C@H](OC(N)=O)[C@@H](OC)/C=C\C=C(/C)C(=O)NC(=CC1=O)C2=O`, the Potency entry in test [1] was “inactive”. Also, the Potency in test [3] is 16.1 µM (active); in test [4], 0.0721 µM (active). For the same compound, in [5], the outcome was inactive. Take `CC1=C(C(=O)OCCN(Cc2ccccc2)c2ccccc2)C(c2cccc([N+](=O)[O-])c2)C(P2(=O)OCC(C)(C)CO2)=C(C)N1` (configuration not stated): the Potency result in test [1] was “inactive”. Same read-out and setting: the entry for `CCCCCCCCCCCCCCCCCC(=O)OCCO` is “inactive”; for `CCN1CCCC1CNC(=O)c1cc(S(=O)(=O)CC)ccc1OC` (configuration not stated) it is “inactive”. On the same count and under the same terms, to `CCC(=O)O` belongs “inactive”; to `O=C(O)c1cccc(/C=C2/C[C@@H]3[C@@H](/C=C/[C@@H](O)C4CCCCC4)[C@H](O)C[C@@H]3O2)c1`, “inactive”; to `CCOC(=O)[C@H](CCc1ccccc1)N[C@H]1CCCN2CCC[C@@H](C(=O)O)N2C1=O`, “inactive”. Turning to `Cc1ccc(/C(=C\CN2CCCC2)c2cccc(/C=C/C(=O)O)n2)cc1`, the Potency entry in test [1] is “inactive”. On to `CN[C@H]1CC[C@@H](c2ccc(Cl)c(Cl)c2)c2ccccc21`, for which the Potency entry in test [1] was “inactive”. Further, the Potency in test [3] is 28.7 µM (active). Also, the compound was called inactive in test [5], in [14], in test [15], in test [16] and in test [17].

The values are drawn from PubChem BioAssay (NCATS).
